Measured values reported in PubChem BioAssay (NCI).
The panel holds about 83,000 compounds, 20% with a hit somewhere; the sample as a whole holds those more often.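 Growth was measured after 48 h exposure to one concentration of compound in 96-well plates. Values under 10 count as active.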 Calls of active or inactive are those of the source.

What was measured:
Experiment in all cases: NCI-60 one-dose screen, 48 h (100 = growth as untreated, 0 = no growth, -100 = all killed)
DU-145 prostate = details: 10 µM unless noted
K-562 leukemia = details: 10 µM unless noted
MALME-3M melanoma = details: 10 µM unless noted
RXF 393 renal = details: 10 µM unless noted
SF-295 CNS = details: 10 µM unless noted
UACC-257 melanoma = details: 10 µM unless noted
HCT-15 colon = details: 10 µM
HT29 colon = details: 10 µM unless noted
SNB-19 CNS = details: 10 µM unless noted
PC-3 prostate = details: 10 µM unless noted
SK-MEL-5 melanoma = details: 10 µM unless noted
LOX IMVI melanoma = details: 10 µM unless noted
CAKI-1 renal = details: 10 µM unless noted
HL-60(TB) leukemia = details: 10 µM unless noted
MOLT-4 leukemia = details: 10 µM
T-47D breast = details: 10 µM unless noted
BT-549 breast = details: 10 µM
HCC-2998 colon = details: 10 µM unless noted
SNB-75 CNS = details: 10 µM unless noted
A498 renal = details: 10 µM unless noted

Measured: growth

COC(=O)C[Se]C(=O)c1ccccc1OC(C)=O
inactive: DU-145 prostate 61.8% | K-562 leukemia 79% | MALME-3M melanoma 69.9% | RXF 393 renal 78.9% | SF-295 CNS 53.3% | UACC-257 melanoma 59.7% | HCT-15 colon 46.4% | HT29 colon 33.2% | SNB-19 CNS 83.9% | PC-3 prostate 77.7% | SK-MEL-5 melanoma 90.6% | LOX IMVI melanoma 59.6% | CAKI-1 renal 87.8% | MOLT-4 leukemia 86% | T-47D breast 84.5% | BT-549 breast 71.9% | HCC-2998 colon 62.1%
active: HL-60(TB) leukemia -4.01%

CCOC(=O)/C(C#N)=C/c1ccc(N(CCCl)CCCl)cc1
inactive: DU-145 prostate 98.8% | K-562 leukemia 98.6% | MALME-3M melanoma 99.7% | RXF 393 renal 93.3% | SF-295 CNS 43.6% | UACC-257 melanoma 103% | HCT-15 colon 91.1% | HT29 colon 92.5% | SNB-75 CNS 73.3% | SNB-19 CNS 106% | PC-3 prostate 69.7% | SK-MEL-5 melanoma 97.9% | LOX IMVI melanoma 92% | A498 renal 95.5% | HL-60(TB) leukemia 85.2% | MOLT-4 leukemia 84.7% | T-47D breast 80.6% | BT-549 breast 95.3% | HCC-2998 colon 105%
active: CAKI-1 renal -9.24%

O=C(O)c1cccc(CCl)c1
inactive: DU-145 prostate 108% | K-562 leukemia 101% | MALME-3M melanoma 110% | RXF 393 renal 112% | UACC-257 melanoma 94.2% | HCT-15 colon 93% | HT29 colon 102% | SNB-75 CNS 87.2% | SNB-19 CNS 114% | PC-3 prostate 102% | SK-MEL-5 melanoma 113% | LOX IMVI melanoma 95.8% | CAKI-1 renal 106% | A498 renal 117% | HL-60(TB) leukemia 93.4% | MOLT-4 leukemia 93.2% | T-47D breast 96.3% | BT-549 breast 96.6% | HCC-2998 colon 112%

COc1cc(C2=NN(c3ccccc3)C(c3sc(N(CCCl)CCCl)nc3Cl)C2)cc(OC)c1OC (stereo unspecified)
inactive: DU-145 prostate 102% | K-562 leukemia 74.3% | MALME-3M melanoma 121% | RXF 393 renal 106% | SF-295 CNS 89.4% | UACC-257 melanoma 87.4% | HCT-15 colon 97.5% | HT29 colon 84.5% | SNB-75 CNS 69.2% | SNB-19 CNS 86.4% | PC-3 prostate 73.9% | SK-MEL-5 melanoma 88.4% | LOX IMVI melanoma 92.7% | CAKI-1 renal 64% | A498 renal 93.2% | HL-60(TB) leukemia 96.2% | MOLT-4 leukemia 70.9% | T-47D breast 68.7% | BT-549 breast 95.4% | HCC-2998 colon 99.9%

ClCCN(CCCl)c1ccc(C=NCCc2c[nH]c3ccccc23)cc1
inactive: DU-145 prostate 56.2% | K-562 leukemia 82.4% | MALME-3M melanoma 76.7% | RXF 393 renal 56.1% | SF-295 CNS 35.6% | UACC-257 melanoma 99.9% | HCT-15 colon 90.3% | HT29 colon 85.1% | SNB-75 CNS 82.5% | SNB-19 CNS 89.8% | PC-3 prostate 57% | SK-MEL-5 melanoma 75.8% | LOX IMVI melanoma 74.7% | CAKI-1 renal 23.5% | HL-60(TB) leukemia 91% | MOLT-4 leukemia 63.1% | T-47D breast 80.6% | BT-549 breast 81.9% | HCC-2998 colon 91.8%
active: A498 renal 1.98%

CCOC(=O)Nc1cc(Cl)c([N+](=O)[O-])c(NC(=O)OCC)n1
active: K-562 leukemia 8.75% | CAKI-1 renal -95.5%
inactive: DU-145 prostate 107% | MALME-3M melanoma 99.3% | RXF 393 renal 99.3% | SF-295 CNS 101% | UACC-257 melanoma 88.8% | HT29 colon 82.5% | SNB-75 CNS 97.3% | SNB-19 CNS 98.1% | PC-3 prostate 92.2% | SK-MEL-5 melanoma 91.8% | LOX IMVI melanoma 61.5% | A498 renal 93.1% | HL-60(TB) leukemia 38.2% | MOLT-4 leukemia 79.6% | T-47D breast 82.1% | BT-549 breast 94.6% | HCC-2998 colon 103%

O=[N+]([O-])c1cccc([As]=[As]c2cccc([N+](=O)[O-])c2)c1 (stereo unspecified)
active: DU-145 prostate -100% | K-562 leukemia -21.7% | MALME-3M melanoma -89.1% | RXF 393 renal -96.1% | UACC-257 melanoma -94.4% | HCT-15 colon -83.5% | HT29 colon -61.6% | SNB-19 CNS -98.6% | PC-3 prostate -84.8% | SK-MEL-5 melanoma -100% | LOX IMVI melanoma -55.4% | CAKI-1 renal -95.9% | A498 renal -98.8% | HL-60(TB) leukemia -57% | MOLT-4 leukemia -37.4% | T-47D breast -58.3% | BT-549 breast -97.7% | HCC-2998 colon -90.6%

Cc1cccc(N(C)c2cccc3c2C(=O)[Se]C3)c1C
inactive: DU-145 prostate 34.6% | K-562 leukemia 48.2% | MALME-3M melanoma 63.7% | RXF 393 renal 44.7% | SF-295 CNS 20.7% | UACC-257 melanoma 50.7% | HCT-15 colon 31.6% | SNB-19 CNS 58.8% | PC-3 prostate 66.7% | SK-MEL-5 melanoma 66% | LOX IMVI melanoma 38.2% | CAKI-1 renal 70.1% | MOLT-4 leukemia 67.9% | T-47D breast 73.4% | BT-549 breast 52.4% | HCC-2998 colon 47.5%
active: HT29 colon 9.4% | HL-60(TB) leukemia -17.1%

COc1ccc(C(=O)c2ccc([As]=O)cc2)cc1 (stereo unspecified)
active: K-562 leukemia 0.914% | MALME-3M melanoma -87% | RXF 393 renal -99.6% | SF-295 CNS -97.9% | UACC-257 melanoma -95.7% | HCT-15 colon -73% | HT29 colon -68.9% | SNB-75 CNS -97% | SNB-19 CNS -81.4% | PC-3 prostate -86.3% | SK-MEL-5 melanoma -99.5% | LOX IMVI melanoma -97.1% | CAKI-1 renal -98.7% | A498 renal -100% | HL-60(TB) leukemia -47.4% | MOLT-4 leukemia -24.5% | T-47D breast -77.6% | BT-549 breast -99.6% | HCC-2998 colon -88.5%
